Measurements published in PubChem BioAssay (Tox21).
Results filed as inconclusive are left out. The source holds several records for some structures; these can differ, active in one and inactive in another. Activity calls are given as the source filed them. Unless noted, calls follow the shape of the dose curve; as a rule, active = well fitted curve in the direction sought with a large enough effect in the repeat runs; inconclusive = weak or mixed curves; inactive = no such curve, though single readings can be large; an effect the other way counts as inactive or inconclusive.

Legend:
[1] = qHTS assay to identify small molecule agonists of the peroxisome proliferator-activated receptor delta (PPARd) signaling pathway - cell viability counter screen (AID 743211); also: nearly all actives have a fitted effect of over 55% in size
In short: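 Counter screen for cytotoxicity run in parallel with the PPARd reporter screen. Beta-lactamase reporter HEK293H cells exposed to compounds 17 h; ATP-based CellTiter-Glo luminescence quantified viability.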

[2] = target: Peroxisome proliferator-activated receptor delta (Homo sapiens) (UniProt Q03181); experiment: qHTS assay to identify small molecule agonists of the peroxisome proliferator-activated receptor delta (PPARd) signaling pathway (AID 743212; calls by dose curve)
In short: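 Read-out: beta-lactamase FRET fluorescence after 2 h room-temperature incubation with LiveBLAzer B/G substrate. Cells were HEK293H carrying a UAS-bla reporter for PPARd, treated at 37 C with DMSO-dissolved compounds.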

[3] = qHTS assay to identify small molecule antagonists of the peroxisome proliferator-activated receptor delta (PPARd) signaling pathway - cell viability counter screen (AID 743213); also: nearly all actives have a fitted effect of over 50% in size
In short: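 Same-well viability: cells pre-incubated 5 h, dosed with compound plus 300 nM L165041, kept 17 h at 37 C, FRET substrate 2 h RT, then CellTiter-Glo 30 min RT and luminescence.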

[4] = target: Peroxisome proliferator-activated receptor delta (Homo sapiens) (UniProt Q03181); experiment: qHTS assay to identify small molecule antagonists of the peroxisome proliferator-activated receptor delta (PPARd) signaling pathway (AID 743215; active = well fitted inhibition curve with a large enough effect in the signal ratio in the repeat runs, not every such curve was filed as active; the % refers to the signal ratio;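 also: cells stimulated with agonist L165041 at 300 nM final during compound exposure; series mostly up to about 62 µM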)
In short: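 Plated HEK293H PPARd-bla cells rested 5 h at 37 C and 5% CO2. Compound, then agonist L165041 at 300 nM final, was added; 17 h at 37 C followed. Substrate loading, 2 h room temperature, fluorescence measured.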

[5] = qHTS assay to identify small molecule agonists of the farnesoid-X-receptor (FXR) signaling pathway - cell viability counter screen (AID 743218); also: nearly all actives have a fitted effect of over 45% in size
In short: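 Viability of FXR-bla HEK 293T cells is measured by ATP-based CellTiter-Glo luminescence following 16 h compound treatment at 37 C and a prior 2 h room-temperature beta-lactamase substrate step.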

[6] = qHTS assay to identify small molecule antagonists of the farnesoid-X-receptor (FXR) signaling pathway - cell viability counter screen (AID 743221; active = well fitted cell-killing curve with a large enough effect in the repeat runs, not every such curve was filed as active; also: nearly all actives have a fitted effect of over 50% in size)
In short: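 Multiplexed counter screen: viability of FXR-bla HEK 293T cells under agonist stimulation by chenodeoxycholic acid (50 uM, final) and test compound for 16 h at 37 C, measured by CellTiter-Glo luminescence in the reporter wells.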

[7] = target: Vitamin D3 receptor (Homo sapiens) (UniProt P11473); experiment: qHTS assay to identify small molecule agonists of the vitamin D receptor (VDR) signaling pathway (AID 743222; calls by dose curve)
In short: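 Fluorescence from cleaved LiveBLAzer B/G FRET substrate served as readout. VDR-bla cells had been treated 16 h at 37C with test compounds in DMSO, following a 4 h settling period, and substrate was loaded for 2 h at RT.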

[8] = target: Vitamin D3 receptor (Homo sapiens) (UniProt P11473); experiment: qHTS assay to identify small molecule antagonists of the vitamin D receptor (VDR) signaling pathway (AID 743223; active = well fitted inhibition curve with a large enough effect in the signal ratio in the repeat runs, not every such curve was filed as active; the % refers to the signal ratio)
In short: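 Cells carrying a VDR-driven beta-lactamase reporter (VDR-bla) were co-treated with compound and 3 nM final 1alpha,25-dihydroxyvitamin D3 for 16 h at 37C; reporter activity was measured as FRET substrate fluorescence after 2 h at room temperature.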

[9] = qHTS assay to identify small molecule agonists of the vitamin D receptor (VDR) signaling pathway - cell viability counter screen (AID 743224); also: series mostly up to about 63 µM; nearly all actives have a fitted effect of over 50% in size
In short: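 Compounds were pin-transferred onto VDR-bla cells plated 4 h earlier; following 16 h incubation at 37C, cell viability was quantified by CellTiter-Glo luminescence after 30 min at room temperature.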

[10] = qHTS assay to identify small molecule antagonists of the vitamin D receptor (VDR) signaling pathway - cell viability counter screen (AID 743225); also: nearly all actives have a fitted effect of over 50% in size
In short: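 HEK293T VDR-bla; cpd + 1a,25-(OH)2D3 3 nM final, 16 h 37C/5% CO2; B/G FRET substrate 2 h RT; then CellTiter-Glo 30 min RT, luminescence.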

[11] = qHTS assay to identify small molecule agonists of the NFkB signaling pathway - cell viability counter screen (AID 1159515; calls by dose curve; also: series mostly up to about 61 µM; nearly all actives have a fitted effect of over 55% in size)
In short: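 Parallel cytotoxicity counter screen in ME-180 cells carrying an NFkB-response-element beta-lactamase reporter, 2,000 cells/well. Compound exposure lasted 5 hr at 37 C, 5% CO2. Cell viability was quantified by CellTiter-Glo luminescence.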

[12] = qHTS assay to identify small molecule agonists of the endoplasmic reticulum stress response signaling pathway (AID 1159516; active = well fitted activation curve with a large enough effect in the signal ratio in the repeat runs, not every such curve was filed as active; the % refers to the signal ratio)
In short: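 Using a HeLa line with an ESRE-driven beta-lactamase gene, agonist activity was measured by FRET substrate fluorescence (460 and 530 nm emission) after cells were treated with compounds for 5 hr at 37 C and 5% CO2.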

[13] = qHTS assay to identify small molecule agonists of the endoplasmic reticulum stress response signaling pathway - cell viability counter screen (AID 1159517; calls by dose curve)
In short: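 Steps: seed 1,500 ESRE-bla HeLa cells per well; incubate overnight at 37 C, 5% CO2; add compounds in DMSO for 5 hr; run FRET substrate 2 hr RT; add CellTiter-Glo, wait 30 min, read luminescence.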

[14] = qHTS assay to identify small molecule antagonists of the retinoid-related orphan receptor gamma (ROR-gamma) signaling pathway - cell viability counter screen (AID 1159520); also: nearly all actives have a fitted effect of over 50% in size
In short: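 Tet-on ROR gamma CHO cells were given compounds for 2 hr, then doxycycline hyclate at 1 uM final, and incubated 16 hr at 37 C. Viability was measured as ATP content by CellTiter-Glo luminescence.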

[15] = target: Nuclear receptor ROR-gamma (Homo sapiens) (UniProt P51449); experiment: qHTS assay to identify small molecule antagonists of the retinoid-related orphan receptor gamma (ROR-gamma) signaling pathway (AID 1159521)
In short: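 Cells were plated, rested 4 h at 37 C, exposed to compounds for 2 h, then given 1 uM final doxycycline hyclate to induce RORγ expression. After 16 h, ONE-Glo luminescence from the ROR response element reporter was measured.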

[16] = qHTS assay to identify small molecule agonists of the AP-1 signaling pathway - cell viability counter screen (AID 1159525; calls by dose curve; also: nearly all actives have a fitted effect of over 55% in size)
In short: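 Same-well cytotoxicity counter screen of the Tox21 10K library in ME-180 cells. The readout is ATP-dependent luminescence after 5 h compound treatment. Data are normalised to DMSO and tetra n-octyl ammonium bromide controls.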

[17] = qHTS assay to identify small molecule agonists of the AP-1 signaling pathway (AID 1159526; calls by dose curve; also: potency is read from the fitted curve at half-maximal effect)
[18] = target: Bile acid receptor (Homo sapiens) (UniProt Q96RI1); experiment: qHTS assay to identify small molecule antagonists of the farnesoid-X-receptor (FXR) signaling pathway (AID 743217; active = well fitted inhibition curve with a large enough effect in the signal ratio in the repeat runs, not every such curve was filed as active; the % refers to the signal ratio)
In short: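 Screen of the Tox21 10K library in quantitative HTS format using FXR-UAS-bla HEK 293T reporter cells. Agonist chenodeoxycholic acid, 50 uM final, added with compounds; 16 h incubation at 37 °C; beta-lactamase FRET fluorescence measured.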

[19] = target: Bile acid receptor (Homo sapiens) (UniProt Q96RI1); experiment: qHTS assay to identify small molecule agonists of the farnesoid-X-receptor (FXR) signaling pathway (AID 743220; active = well fitted activation curve with a large enough effect in the signal ratio in the repeat runs, not every such curve was filed as active; the % refers to the signal ratio)
In short: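 FXR-UAS-bla HEK 293T cells carrying a UAS-driven beta-lactamase reporter were plated for 5 h at 37C/5% CO2, then exposed to DMSO-dissolved Tox21 10K compounds for 16 h at 37C. A LiveBLAzer B/G FRET substrate was loaded for 2 h at room temperature before fluorescence reading.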

Measured: Potency

Sequence of Bile acid receptor (Homo sapiens) (Q96RI1 whole entry, looked up): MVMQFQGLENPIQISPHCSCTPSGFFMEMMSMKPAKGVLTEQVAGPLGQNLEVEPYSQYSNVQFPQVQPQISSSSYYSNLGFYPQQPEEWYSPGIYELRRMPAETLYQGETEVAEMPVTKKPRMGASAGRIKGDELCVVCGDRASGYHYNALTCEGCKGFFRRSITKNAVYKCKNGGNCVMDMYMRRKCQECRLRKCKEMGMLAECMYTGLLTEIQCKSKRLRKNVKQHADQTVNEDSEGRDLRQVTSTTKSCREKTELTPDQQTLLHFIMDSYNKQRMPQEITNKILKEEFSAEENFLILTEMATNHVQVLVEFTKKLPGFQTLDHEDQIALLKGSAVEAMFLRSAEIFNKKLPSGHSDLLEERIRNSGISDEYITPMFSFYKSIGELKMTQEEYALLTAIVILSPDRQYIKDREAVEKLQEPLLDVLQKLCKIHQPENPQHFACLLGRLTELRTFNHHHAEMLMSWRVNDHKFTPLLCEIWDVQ
Sequence of Vitamin D3 receptor (Homo sapiens) (P11473 whole entry, looked up): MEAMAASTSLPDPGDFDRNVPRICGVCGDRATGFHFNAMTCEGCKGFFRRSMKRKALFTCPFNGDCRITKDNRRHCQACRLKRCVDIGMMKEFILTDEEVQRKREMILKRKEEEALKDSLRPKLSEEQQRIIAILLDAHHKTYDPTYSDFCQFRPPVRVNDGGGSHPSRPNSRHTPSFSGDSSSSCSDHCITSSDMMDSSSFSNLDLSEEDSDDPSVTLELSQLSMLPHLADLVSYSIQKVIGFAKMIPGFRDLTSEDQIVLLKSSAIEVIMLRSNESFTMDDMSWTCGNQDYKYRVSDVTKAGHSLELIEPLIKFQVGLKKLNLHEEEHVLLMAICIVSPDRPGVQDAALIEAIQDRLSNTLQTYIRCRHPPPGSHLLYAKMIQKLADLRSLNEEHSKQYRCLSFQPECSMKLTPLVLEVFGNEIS
Sequence of Peroxisome proliferator-activated receptor delta (Homo sapiens) (Q03181 whole entry, looked up): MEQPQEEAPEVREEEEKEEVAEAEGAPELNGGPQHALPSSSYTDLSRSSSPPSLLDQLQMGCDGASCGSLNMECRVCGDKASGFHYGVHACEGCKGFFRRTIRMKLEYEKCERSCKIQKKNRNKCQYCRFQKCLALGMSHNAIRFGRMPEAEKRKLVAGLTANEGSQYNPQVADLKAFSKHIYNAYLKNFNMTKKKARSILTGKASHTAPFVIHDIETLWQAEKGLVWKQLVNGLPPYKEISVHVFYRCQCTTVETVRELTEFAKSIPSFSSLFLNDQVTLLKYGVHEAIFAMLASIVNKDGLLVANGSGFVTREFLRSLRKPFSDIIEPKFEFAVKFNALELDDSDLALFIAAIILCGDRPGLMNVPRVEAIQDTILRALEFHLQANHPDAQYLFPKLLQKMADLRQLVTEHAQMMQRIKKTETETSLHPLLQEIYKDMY

O=C(O)/C=C\C(=O)O
inactive: [1] | [2] | [3] | [4] | [5] | [6] | [7] | [8] | [9] | [10] | [11] | [12] | [13] | [14] | [15] | [16] | [17]

CNC[C@H](O)c1cccc(O)c1
inactive: [1] | [3] | [5] | [6] | [7] | [8] | [9] | [10] | [11] | [12] | [13] | [14] | [16] | [17]

Cn1cc[nH]c1=S
inactive: [1] | [2] | [3] | [4] | [5] | [6] | [7] | [8] | [9] | [10] | [11] | [12] | [13] | [14] | [15] | [16]
54.9 µM (active) and inactive: [17]

O=C(O)CCCCC(=O)O
inactive: [1] | [2] | [3] | [18] | [5] | [19] | [6] | [7] | [8] | [9] | [10] | [11] | [12] | [13] | [14] | [16] | [17]

O=C(C1CCCCC1)N1CC(=O)N2CCc3ccccc3C2C1 (stereo not given)
inactive: [1] | [2] | [3] | [4] | [5] | [6] | [7] | [8] | [9] | [10] | [11] | [12] | [13] | [14] | [15] | [16] | [17]

C/C=C/c1ccc(OC)cc1
inactive: [1] | [2] | [3] | [5] | [6] | [9] | [10] | [11] | [12] | [13] | [14] | [15] | [16] | [17]

COc1c2occc2cc2ccc(=O)oc12
inactive: [1] | [3] | [18] | [5] | [19] | [6] | [7] | [8] | [9] | [10] | [11] | [12] | [13] | [14] | [16] | [17]

Cn1c(=O)c2[nH]cnc2n(C)c1=O
inactive: [1] | [2] | [3] | [18] | [5] | [19] | [6] | [9] | [10] | [11] | [12] | [13] | [14] | [16] | [17]

NC(=O)c1cnccn1
inactive: [1] | [2] | [3] | [4] | [5] | [6] | [7] | [8] | [9] | [10] | [11] | [12] | [13] | [14] | [15] | [16] | [17]

O=S(=O)(O)c1ccc2cc(O)ccc2c1
inactive: [1] | [3] | [5] | [6] | [7] | [8] | [9] | [10] | [11] | [12] | [13] | [14] | [16] | [17]

CCCN(CCC)S(=O)(=O)c1ccc(C(=O)O)cc1
inactive: [1] | [2] | [3] | [4] | [18] | [5] | [19] | [6] | [7] | [8] | [9] | [10] | [11] | [12] | [13] | [14] | [15] | [16] | [17]

CC(C)(Oc1ccc(C2CC2(Cl)Cl)cc1)C(=O)O (stereo not given)
inactive: [1] | [2] | [3] | [4] | [5] | [6] | [7] | [8] | [9] | [10] | [11] | [12] | [13] | [14] | [15] | [16] | [17]

OCCc1ccccc1
inactive: [1] | [2] | [3] | [4] | [18] | [5] | [19] | [6] | [9] | [10] | [11] | [12] | [13] | [14] | [15] | [16] | [17]

NNC(=O)c1ccncc1
inactive: [1] | [2] | [3] | [4] | [5] | [6] | [7] | [8] | [9] | [10] | [11] | [12] | [13] | [14] | [15] | [16] | [17]

NC(N)=O
inactive: [1] | [2] | [3] | [4] | [5] | [6] | [9] | [10] | [11] | [12] | [13] | [14] | [15] | [16] | [17]

CCCCC1C(=O)N(c2ccccc2)N(c2ccccc2)C1=O
inactive: [1] | [3] | [18] | [5] | [19] | [6] | [7] | [8] | [9] | [10] | [11] | [12] | [13] | [14] | [15] | [16] | [17]
